The campaign covered roughly 16,000 compounds. About 5,800 (36%) were called active. About 23% were inconclusive and are not listed. Some of the results follow. A number with no mark means an inactive call. Calls follow the shape of the dose curve; as a rule, active = well fitted curve in the direction sought with a large enough effect; inconclusive = small, poorly fitted or top-dose-only effect, or effect the other way; inactive = no such curve, though single readings can be large or run the other way.
% is scaled to controls: 0 for no effect and ±100 for the full control effect.

Sequence of Cytochrome P450 2C19 (Homo sapiens) (P33261 whole entry, looked up): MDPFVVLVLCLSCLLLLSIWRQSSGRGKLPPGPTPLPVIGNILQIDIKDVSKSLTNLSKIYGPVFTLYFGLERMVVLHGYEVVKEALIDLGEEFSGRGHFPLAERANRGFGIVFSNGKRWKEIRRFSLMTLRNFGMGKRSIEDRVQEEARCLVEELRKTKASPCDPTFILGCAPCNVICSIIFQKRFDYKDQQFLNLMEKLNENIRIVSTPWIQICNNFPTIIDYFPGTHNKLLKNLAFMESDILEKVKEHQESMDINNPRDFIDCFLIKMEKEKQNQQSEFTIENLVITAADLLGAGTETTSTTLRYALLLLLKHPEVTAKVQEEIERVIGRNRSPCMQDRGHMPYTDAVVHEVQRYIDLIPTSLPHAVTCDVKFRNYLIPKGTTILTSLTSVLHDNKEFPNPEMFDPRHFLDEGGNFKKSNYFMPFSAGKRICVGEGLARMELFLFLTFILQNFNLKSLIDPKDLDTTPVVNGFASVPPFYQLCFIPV

In this assay the target is Cytochrome P450 2C19 (Homo sapiens) (UniProt P33261). Kind of assay: Cytochrome panel assay with activity outcomes. To be noted: recombinant CYP, pro-luciferin dealkylation, luminescence, p450-cyp2c19; series mostly up to 57.1 µM; activity, negative = inhibition: at the top concentration. The procedure:
The P450 gene superfamily is involved in the metabolism and clearance of xenobiotics. This assay used various human CYP P450 isozymes to measure the dealkylation of various pro-luciferin substrates to luciferin. The luciferin is then measured by luminescence after the addition of a luciferase detection reagent. Pro-luciferin substrate concentration in the assay was equal to its KM for its CYP P450 isozyme. Inhibitors and some substrates limit the production of luciferin, and decrease measured luminescence.
NCGC Assay Protocol Summary:
1, Reagent, 2 uL, Isozyme and Pro-Luciferin
2, Library compounds, 23 nl, 40 uM to 0.24 nM dilution series
3, Controls, 23 nl, Isozyme specific inhibitor
4, Reagent, 2 uL, NADPH regeneration solution
5, Incubation time, 60 min, Isozyme specific temperature
6, Reagent, 4ul, Detection reagent
7, Incubation time, 20 min, Isozyme specific temperature
8, Detection, 1 sec, ViewLux luminescent read
The luciferase-based P450-GloTM Screening Systems were obtained from Promega (Madison, WI) for CYP 1A2 (V9770), CYP 2C9 (V9790), CYP2 C19 (V9880), CYP 2D6 (V9890), and CYP 3A4 Luciferin-PPXE (V9910) and were adapted for 1,536-well microplates and an automated protocol. The control compounds furafylline for 1A2 (F124), sulfaphenazole for CYP 2C9 (S0758), ketoconazole for CYP 2C19 (K1003), quinidine for 2D6 (Q3625), and ketoconazole for 3A4 (K1003) were purchased from Sigma Aldrich (St. Louis, MO). Recombinant P450 enzymes were obtained from baculovirus constructs expressed in insect cells (BD/Gentest).
Medium-binding white solid Kalypsys plates used. Mixtures kept on ice. 1A2: 10 nM 1A2, 100 uM Luc-ME, 100 mM KPO4; 2C9: 10 nM 2C9, 100 uM Luc-H, 25 mM KPO4; 2C19: 5 nM 2C19, 10 uM Luc-H EGE, 50 mM KPO4; 2D6: 5 nM 2D6, 30 uM Luc-ME EGE, 100 mM KPO4; 3A4: 10 nM, 25 uM Luc-PPXE. All amounts are reflected in their final concentration, working concentration is 2x.
NADPH regeneration solution: 1.3 mM NADP+, 3.3 mM glucose-6-phosphate, 3.3 mM MgCl2, 0.4 U/mL glucose-6-phosphate dehydrogenase for all isozymes, 200 mM KPO4 for 3A4. Mixture prepared at RT but kept on ice during automated run.
RT incubation in auxilliary plate hotel for 1A2, 2D6, and 3A4; 37C for 2C9 and 2C19.
Keywords: P450, CYP1A2, CYP2C19, CYP2C9, CYP2D6, CYP3A4, Luciferase, MLSMR, MLSCN, NIH Roadmap, qHTS, NCGC
The term AC50 denotes the concentration at which the activity in the assay is half-maximal. With `COC(=O)[C@H](C)[C@H]1C[C@]1(C)[C@H](NC(=O)OCc1ccccc1)c1ccccc1`, the AC50 is 0.251 µM (active).

Regarding `CC(=O)c1cn(CC(=O)Nc2c(C)cccc2C)c2ccccc12`, the AC50 was 7.08 µM (active).

Take `Cn1c(OCc2ccc3c(c2)OCO3)nc2c1c(=O)n(Cc1ccc(Cl)c(Cl)c1)c(=O)n2C`: the AC50 is 10 µM (active).

For the molecule `COc1ccc([N+](=O)[O-])cc1N(CC(O)CN(CC(C)C)CC(C)C)S(=O)(=O)c1ccccc1` (centres undefined), the AC50 was 6.31 µM (active).

As for `O=C(NCCCN1CCN(Cc2ccccc2)CC1)C1CCN(S(=O)(=O)N2CCCC2)CC1`, the AC50 entry is “inactive”.

Regarding `COc1ccc2[nH]c3c(c2c1)CN(C)CC3`, the “activity, negative = inhibition” value is -22.7%.

`COc1cccc(-c2cc(=O)c3ccccc3o2)c1N`: the AC50 was 6.31 µM (active).

Take `O=C(O)c1cc(-c2ccc(-c3ccc(-c4cc(C(=O)O)c5cc(Cl)ccc5n4)cc3)cc2)nc2ccc(Cl)cc12`: the “activity, negative = inhibition” value was -23.2% [at 11.4 µM].

In the case of `CCOC(=O)c1[nH]c(C)c(C(=O)OCC(=O)N2c3ccccc3CC2C)c1C` (centres undefined), the AC50 is 11.2 µM (active).

Take `CC(=O)NNc1nc2ccccc2s1`: the AC50 entry is “inactive”.

In the case of `COCCCNCCCCOc1c(Cl)cc(C)cc1Br`, the AC50 entry is “inactive”.

In the case of `CN(Cc1ccco1)c1nc(-c2cccc(C#N)c2)nc2ccccc12`, the concentration at half-maximal activity (AC50) is 15.8 µM (active).

In the case of `Cc1ccc(C(=O)NNC(=O)CSc2nnc3c(n2)[nH]c2ccc(F)cc23)cc1`, the “activity, negative = inhibition” value was -27.4%.

Take `C=C(C)C1Cc2nc(N)nc(C)c2C1` (centres undefined): the “activity, negative = inhibition” value is -25.3%.

With `CCOC(=O)C1=C(C)NC(=O)N[C@@H]1c1coc2cc(C)cc(C)c2c1=O`, the “activity, negative = inhibition” value is -27.2% [at 11.4 µM].

For `CCCn1nnc(NC(=O)Cc2ccccc2)n1`, the concentration at half-maximal activity (AC50) is 10 µM (active).

For `CN(Cc1ccco1)c1ncncc1-c1ccccc1Cl`, the AC50 is 0.794 µM (active).

In the case of `O=C(CN1C(=O)c2cccc3cccc(c23)C1=O)N1CCCCCC1`, the “activity, negative = inhibition” value was 16.7%.

For `CCc1cc(C(=O)OC)c(NC(=O)CCCC(=O)O)s1`, the “activity, negative = inhibition” value was -16.5%.

For the molecule `C/C(CCN1CCCc2nc(C)c(C)cc21)=N\OC[C@@H](O)COCc1ccco1`, the activity, negative = inhibition is 7.43% [at 11.4 µM].

As for `COc1cccc(NS(=O)(=O)c2ccc3[nH]cc(C(=O)NCCN4CCOCC4)c(=O)c3c2)c1`, the AC50 is 22.4 µM (active).

On to `COc1ccc(COC(=O)N/N=C2/C[C@@H](O)[C@@H](O)[C@@H]3[C@H]4C(=O)N(c5ccc(F)cc5F)C(=O)[C@@H]4CC[C@H]23)cc1`, for which the activity, negative = inhibition is 31.9% [at 11.4 µM].

Consider `Nc1ccc(S(=O)(=O)Nc2ccc(Cl)nn2)cc1`, for which the activity, negative = inhibition was 9.31% [at 25.6 µM].

Consider `CCNc1ncc2nc(-c3ccc(F)cc3)c(=O)n(-c3ccccc3)c2n1`, for which the “activity, negative = inhibition” value is 14.6%.

On to `Cc1ccc(CNC(=O)C2CCCN2C(=O)NCc2ccccc2)cc1` (centres undefined), for which the AC50 was 10 µM (active).

In the case of `O=C(Nc1ccc2ccccc2c1)[C@H]1C[C@@H]1[C@H](NP(=O)(c1ccccc1)c1ccccc1)c1ccccc1`, the AC50 was 3.16 µM (active).

For `O=c1[nH][nH]c(C(F)(F)F)c1C=Nc1ccccc1`, the “activity, negative = inhibition” value was -9.86%.

As for `C=CCSC[C@@H]1Nc2cc(Cl)c(S(N)(=O)=O)cc2S(=O)(=O)N1`, the activity, negative = inhibition is 7.79% [at 25.6 µM].

Consider `O=C(CSCc1ccccc1Cl)NNC(=S)Nc1ccccc1`, for which the concentration at half-maximal activity (AC50) was 2.24 µM (active).

Take `O=C(O)[C@@H]1[C@@H]2C[C@H]3c4[nH]c5ccccc5c4CCN3C[C@@H]2CC[C@@H]1O`: the activity, negative = inhibition was -4.36% [at 25.6 µM].

In the case of `COc1cc(C(=O)Nc2cc(C(F)(F)F)ccc2Cl)cc(OC)c1OC`, the half-maximal activity concentration (AC50) was 22.4 µM (active).

As to `Cc1ccc(C)c(-n2c(CNC(=O)c3ccco3)nnc2SCC(=O)N2CCc3ccccc32)c1`, the “activity, negative = inhibition” value is 17%.

Take `COc1ccc2cc3cc(C(=O)NCCN4CCN(c5ccccc5F)CC4)oc3nc2c1`: the AC50 is 28.2 µM (active).

Turning to `N#Cc1c(NC(=O)CCN2C(=O)c3ccccc3C2=O)oc(-c2ccccc2)c1-c1ccccc1`, the AC50 is 3.16 µM (active).

On to `Cn1c(=O)n2n(c1=O)[C@H]1[C@H](O)[C@H]3O[C@H]3C(=O)[C@H]1CC2`, for which the activity, negative = inhibition was 20.1% [at 11.4 µM].

As for `COc1ccc(C2C(C#N)=C(N)N(Nc3ccccc3)C3=C2C(=O)CC(C)(C)C3)cc1C` (centres undefined), the AC50 is 2.24 µM (active).

In the case of `Cc1nn(C(=O)c2ccco2)c(C)c1Sc1ccccc1`, the AC50 is 6.31 µM (active).

With `COc1ccc(CNc2ccnc(-c3cccc(NS(C)(=O)=O)c3)n2)c(OC)c1`, the concentration at half-maximal activity (AC50) is 15.8 µM (active).

As for `CN(C)Cc1ccccc1-c1nccc(N(C)Cc2ccco2)n1`, the “activity, negative = inhibition” value is -17.9%.

Take `CC(C)Nc1nc(Oc2ccc(Cl)cc2)cc(C(F)(F)F)n1`: the AC50 was 10 µM (active).

Take `Cc1cccc(N2CCN(c3ccc(NC(=O)/C=C(/C(=O)O)c4ccccc4)cc3)CC2)c1`: the AC50 was 4.47 µM (active).

Regarding `O=C(CSc1ccc(Cl)cc1)Nc1cccc(-c2nc3ncccc3o2)c1`, the AC50 is 8.91 µM (active).

As to `COCCN(CCOC)S(=O)(=O)c1ccc(C(=O)Nc2nc(C)c(C(C)=O)s2)cc1`, the “activity, negative = inhibition” value is -35.5%.

Regarding `CCCCn1c(SCc2c(C)noc2C)nc2cc(S(N)(=O)=O)ccc21`, the half-maximal activity concentration (AC50) was 14.1 µM (active).

Consider `COc1ncc2nc(-c3ccc(F)cc3)c(=O)n(CCc3ccccc3)c2n1`, for which the “activity, negative = inhibition” value is -5.58%.

Turning to `O=C1C2CCCN2C(c2ccccc2F)N1c1ccc(Cl)cc1` (centres undefined), the AC50 was 25.1 µM (active).

As for `CCN1C(=O)/C(=C2\SC(N3CCCCC3)=NC2=O)c2ccccc21`, the AC50 was 14.1 µM (active).

Regarding `CN(C)c1ccc(-c2ccc3ncnc(N(C)C)c3c2)cc1`, the “activity, negative = inhibition” value was -40.3%.

`COc1cc(/C=C(/C#N)c2nc3ccccc3[nH]2)ccc1OCC(=O)Nc1ccccc1C`: the AC50 was 4.47 µM (active).

For the origin of these results see PubChem BioAssay AID1851 (National Center for Advancing Translational Sciences (NCATS), 2009).
